Laboratory results from ChEMBL document CHEMBL3988442, “University of Dundee, Small-Polar-MMV Screening Library” (2021).

Experiments:
[1] = target: T1, Aspartate--tRNA(Asp/Asn) ligase (Mycobacterium tuberculosis (strain ATCC 25618 / H37Rv)) (UniProt P9WFW3); assay: Assay for Asp RNA synthetase-1 from Mycobacterium tuberculosis; type: functional; set-up: scale not given: direction of the effect not stated beside the values; settings: 30 µM; note: in the data most compounds retested in dose-response had high values
T1 sequence (whole entry): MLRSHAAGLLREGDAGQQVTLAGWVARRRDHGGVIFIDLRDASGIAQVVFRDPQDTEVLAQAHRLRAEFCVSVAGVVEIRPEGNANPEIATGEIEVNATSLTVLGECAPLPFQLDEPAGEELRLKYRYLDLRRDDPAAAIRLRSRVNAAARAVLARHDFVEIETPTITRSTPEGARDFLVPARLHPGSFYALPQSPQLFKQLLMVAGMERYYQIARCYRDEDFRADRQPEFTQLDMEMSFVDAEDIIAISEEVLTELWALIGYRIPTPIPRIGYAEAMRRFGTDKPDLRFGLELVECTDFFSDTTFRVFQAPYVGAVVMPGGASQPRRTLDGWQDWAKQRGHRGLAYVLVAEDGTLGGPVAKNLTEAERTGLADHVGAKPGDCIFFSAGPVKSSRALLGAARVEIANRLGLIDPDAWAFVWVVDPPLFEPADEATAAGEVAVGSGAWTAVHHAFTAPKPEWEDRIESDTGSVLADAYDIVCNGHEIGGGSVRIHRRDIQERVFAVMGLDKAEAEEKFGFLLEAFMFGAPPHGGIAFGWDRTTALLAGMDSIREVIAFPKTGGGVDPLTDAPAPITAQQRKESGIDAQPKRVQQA

[2] = target: Shiga toxin 2 (Escherichia coli O157:H7) (UniProt P09385+P09386); assay: E. coli 0.157:H7 Shiga Toxin SOP - stx2 screening assay; type: functional; set-up: scale not given: direction of the effect not stated beside the values; settings: 30 µM

| SMILES | Percent Effect [1] [%] | Percent Effect [2] [%] |
| --- | --- | --- |
| CN(C)C(=O)c1cnc2n1CCN(Cc1ccccc1)C2 | 0.632 | -28 |
| CN(CCn1cccn1)S(=O)(=O)N1CCCC1c1ccco1 (centres undefined) | 4.31 | 20.4 |
| COc1cc(N2CCCC(c3nccn3Cc3cscn3)C2)nc(N)n1 (centres undefined) | -2.33 | 14.5 |
| Cn1cc(C2CCCN2C(=O)CCCOCc2ccccc2)cn1 (centres undefined) | -6.77 | -16.1 |
| C[C@@H]1CN(C2(C(=O)N3CCCCCC3)Cc3ccccc3C2)C[C@H](C)O1 | -2.09 | 3.06 |
| Fc1ccc2[nH]c(C3CCCN3CCc3ccccn3)nc2c1 (centres undefined) | 7.64 | -16.2 |
| CN(c1ccc(C(C)(C)C)cc1)S(=O)(=O)c1cc(C(=O)O)cs1 | 1.85 | 12.9 |
| Cc1nc(CN2CCCC(Cn3cc(CCO)nn3)C2)c[nH]1 (centres undefined) | 0.881 | -6.46 |
| Cn1cc(CN2CCC3(CCCN3S(C)(=O)=O)CC2)cn1 | 5.38 | 4.5 |
| O=C(O)c1csc(S(=O)(=O)Nc2cccc(OC(F)F)c2)c1 | -0.5 | -13.1 |
| COC(=O)c1ccc(N2CCN(C(=O)c3ccncc3)C(C)C2)cc1 (centres undefined) | -2.26 | -11.4 |
| Cc1ccccc1C1(CNC(=O)NCCc2nnc3n2CCC3)CC1 | -1.38 | -0.461 |
| COc1cccc(CCC2CCCN(C(=O)c3n[nH]c4c3CCC4)C2)c1 (centres undefined) | 2.06 | -1.83 |
| CCN1CCn2c(C)cnc2C12CCN(C(=O)c1ccc(Cl)cc1)CC2 | 2.04 | 8.49 |
| COCCNC(=O)C(C)n1cc(Br)cn1 (centres undefined) | 9.87 | -44.4 |
| CC(C)(C)c1cn2nc(N3CCCC3Cn3cncn3)sc2n1 (centres undefined) | -3.59 | -12.7 |
| CC(Cn1cccn1)NC(=O)Nc1nnc(C2CC2)s1 (centres undefined) | -7.13 | 7.79 |
